Laboratory results reported in PubChem BioAssay (NCI).
The panel holds about 83,000 compounds, 20% with a hit somewhere; the sample as a whole holds those more often.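 Assay: single dose, 48 h. Readout: percent growth (0 = no net growth; negative = cell death). Active: <10.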 Calls of active or inactive are those of the source.

Key:
Experiment in all cases: NCI-60 one-dose screen, 48 h (100 = growth as untreated, 0 = no growth, -100 = all killed)
Conditions in all cases: 10 µM
[1] = system: HOP-92 NSCLC
[2] = system: NCI-H522 lung
[3] = system: MDA-MB-231 breast
[4] = system: RXF 393 renal
[5] = system: SK-MEL-5 melanoma
[6] = system: CCRF-CEM leukemia
[7] = system: OVCAR-4 ovarian
[8] = system: NCI/ADR-RES ovarian
[9] = system: BT-549 breast
[10] = system: MDA-MB-435 melanoma
[11] = system: SW-620 colon
[12] = system: MCF7 breast
[13] = system: HCT-116 colon
[14] = system: KM12 colon
[15] = system: SNB-19 CNS
[16] = system: T-47D breast
[17] = system: HCC-2998 colon
[18] = system: PC-3 prostate

Compound | growth [1] | growth [2] | growth [3] | growth [4] | growth [5] | growth [6] | growth [7] | growth [8] | growth [9] | growth [10] | growth [11] | growth [12] | growth [13] | growth [14] | growth [15] | growth [16] | growth [17] | growth [18]
COc1ccc(C2OC[C@@]3(C)C4CC[C@]5(C)C(CC=C6C7CC(C)(C)CC[C@]7(C(=O)O)CC[C@]65C)[C@@]4(C)C[C@@H](O)[C@@H]3O2)cc1 (stereo not given in full) | 64.8% (inactive) | 57.1% (inactive) | 110% (inactive) | 89% (inactive) | 80.5% (inactive) | 50.3% (inactive) | 86.9% (inactive) | 87.1% (inactive) | 82.4% (inactive) | 97% (inactive) | 69.9% (inactive) | 50.9% (inactive) | 43.3% (inactive) | 54.4% (inactive) | – | – | – | –
O=C1NC(=S)S/C1=C\c1cn(-c2ccccc2)nc1-c1ccc([N+](=O)[O-])cc1 | – | – | 24.7% (inactive) | 3.42% (active) | -33.3% (active) | 18.5% (inactive) | 15% (inactive) | 13.6% (inactive) | -16% (active) | 6.24% (active) | 21.7% (inactive) | 6.25% (active) | 5% (active) | 24.4% (inactive) | 18.7% (inactive) | 6.73% (active) | – | –
Cc1ccc2c(c1)C(=O)/C(=C/c1c[nH]c3ccccc13)S2 | – | – | 59.7% (inactive) | -28.1% (active) | 59% (inactive) | 29.2% (inactive) | 40.9% (inactive) | 71.6% (inactive) | 33.8% (inactive) | 43.8% (inactive) | 28.6% (inactive) | 18.6% (inactive) | 14.2% (inactive) | 35.1% (inactive) | 27.3% (inactive) | 33.5% (inactive) | – | –
O=C(Nc1ccc(OCc2ccc(Cl)cc2)cc1)Nc1ccc(Cl)c(C(F)(F)F)c1 | – | -16.7% (active) | 13.4% (inactive) | -21% (active) | -81.4% (active) | – | 13.8% (inactive) | 1.08% (active) | -17% (active) | 14.2% (inactive) | 25.1% (inactive) | 1.78% (active) | 3.96% (active) | 10.2% (inactive) | – | – | – | –
COc1cccc(O)c1/C=C1\SCc2cc3c(OC)cccc3[o+]c21 | 154% (inactive) | – | 102% (inactive) | – | – | 101% (inactive) | – | 108% (inactive) | 111% (inactive) | 132% (inactive) | 115% (inactive) | 90% (inactive) | 107% (inactive) | 110% (inactive) | – | – | – | –
COc1ccc(C(=O)COc2ccc(NC(=O)Nc3ccc(Cl)c(C(F)(F)F)c3)cc2)cc1 | – | -43.2% (active) | 35.3% (inactive) | -52.1% (active) | -67.3% (active) | – | 19% (inactive) | 17.7% (inactive) | 38% (inactive) | 27.3% (inactive) | 54.6% (inactive) | 17.1% (inactive) | 25.9% (inactive) | 13.6% (inactive) | 21.9% (inactive) | 12.5% (inactive) | – | –
Cc1cc(N=C2NC(=O)S/C2=C\c2ccc(F)cc2)n[nH]1 | – | – | 9.79% (active) | -37.4% (active) | 16.5% (inactive) | 9.4% (active) | 22.7% (inactive) | 9.56% (active) | 3.56% (active) | -11.3% (active) | 20.7% (inactive) | 7.74% (active) | -51.5% (active) | 28.2% (inactive) | 27.4% (inactive) | – | 22.4% (inactive) | –
Cn1cc(/C=C(/SS/C(=C/c2cn(C)c3cccc(C(=O)O)c23)C(=O)O)C(=O)O)c2c(C(=O)O)cccc21 | – | 92.6% (inactive) | 102% (inactive) | 112% (inactive) | 100% (inactive) | 106% (inactive) | 99.6% (inactive) | 93.4% (inactive) | 114% (inactive) | 98% (inactive) | 116% (inactive) | 92.6% (inactive) | 118% (inactive) | 103% (inactive) | 102% (inactive) | 101% (inactive) | – | 97.2% (inactive)
Cc1ccc(COc2ccc(NC(=O)Nc3ccc(Cl)c(C(F)(F)F)c3)cc2)cc1 | – | – | 90.2% (inactive) | 75.5% (inactive) | 79.9% (inactive) | 60.7% (inactive) | 66.4% (inactive) | 84.7% (inactive) | 74.4% (inactive) | 86.1% (inactive) | 86.5% (inactive) | 41.6% (inactive) | 69.7% (inactive) | – | 75.8% (inactive) | – | – | –
O=C(CC(=O)Nc1ccc(Oc2ncnc3scc(Nc4n[nH]c(=S)s4)c23)cc1)Nc1ccc(Cl)cc1 | – | 55.2% (inactive) | 73.8% (inactive) | 94.8% (inactive) | 89% (inactive) | 58.1% (inactive) | 90.2% (inactive) | 89.6% (inactive) | 80.2% (inactive) | 83.2% (inactive) | 93.5% (inactive) | 11.7% (inactive) | 92.5% (inactive) | – | 87.7% (inactive) | 55.1% (inactive) | – | –
Cn1cc(-c2nnc(N)nc2-c2c[nH]c3ccccc23)c2cc(Br)cnc21 | – | – | 54.8% (inactive) | -20.1% (active) | -72.8% (active) | – | 46.5% (inactive) | -5.86% (active) | 17% (inactive) | 5.61% (active) | 57.8% (inactive) | 14% (inactive) | 22.8% (inactive) | 51.1% (inactive) | – | – | -27% (active) | –
Cc1ccc2c(c1)C(=O)/C(=C/c1ccc([N+](=O)[O-])cc1)S2 | – | – | 98.1% (inactive) | 109% (inactive) | 95.1% (inactive) | 109% (inactive) | 83.4% (inactive) | 95.3% (inactive) | 101% (inactive) | 98.9% (inactive) | 49.4% (inactive) | 3.81% (active) | 14.3% (inactive) | 105% (inactive) | 92.4% (inactive) | – | – | –
CC(C)(C)c1cc(/C=C2\S/C(=N/c3ncn[nH]3)NC2=O)cc(C(C)(C)C)c1O | – | – | 23.7% (inactive) | -17.5% (active) | -25.2% (active) | 11% (inactive) | 33.8% (inactive) | 5.61% (active) | -2.05% (active) | 11.9% (inactive) | 15.1% (inactive) | 8.22% (active) | 7.92% (active) | 20.2% (inactive) | 23.7% (inactive) | – | – | –
O=C(CSc1nc2ccccc2c(=O)n1-c1ccc(Cl)cc1)Nc1ccc(-c2nc3ccc([N+](=O)[O-])cc3[nH]2)cc1 | – | 32.7% (inactive) | 42.7% (inactive) | -5.28% (active) | 65.3% (inactive) | – | -12.1% (active) | 61.3% (inactive) | -2.07% (active) | 39.6% (inactive) | 64.2% (inactive) | 20.9% (inactive) | 19.1% (inactive) | 43% (inactive) | – | 6.69% (active) | 12.1% (inactive) | –
Cc1cc(N=C2NC(=O)/C(=C/c3cc(C(C)(C)C)c(O)c(C(C)(C)C)c3)S2)n[nH]1 | – | -26.1% (active) | 22.8% (inactive) | -38.6% (active) | -72.8% (active) | 13% (inactive) | -42.7% (active) | 5.91% (active) | -1.78% (active) | 4.96% (active) | 15.3% (inactive) | 4.33% (active) | 3.45% (active) | 17.1% (inactive) | 21.1% (inactive) | – | 22.5% (inactive) | –
CCn1c(SCC(=O)Nc2ccc(-c3nc4ccccc4[nH]3)cc2)nc2ccccc2c1=O | – | – | -71.1% (active) | -87.1% (active) | -51.2% (active) | 44.7% (inactive) | -84.1% (active) | -42.6% (active) | -83.6% (active) | -94.7% (active) | -35.5% (active) | -71.7% (active) | -81.4% (active) | -14.5% (active) | -63.5% (active) | – | – | –
Cc1ccc2sc3c(c2c1)Oc1nc[nH]c(=O)c1C3c1cccc(F)c1 (stereo not given) | – | – | 91.1% (inactive) | 109% (inactive) | 96.4% (inactive) | 107% (inactive) | 91.7% (inactive) | 100% (inactive) | 95.5% (inactive) | 96.1% (inactive) | 102% (inactive) | 60.9% (inactive) | 89.3% (inactive) | 100% (inactive) | – | 83.9% (inactive) | – | 85.7% (inactive)
COc1ccc(C(=O)COc2ccc(NC(=O)Nc3ccccc3)cc2)cc1 | – | – | 94.1% (inactive) | 82.8% (inactive) | 94.3% (inactive) | 91% (inactive) | 87.2% (inactive) | 86.4% (inactive) | 76.2% (inactive) | 89.4% (inactive) | 101% (inactive) | 67.2% (inactive) | 91% (inactive) | 91.6% (inactive) | – | 65.6% (inactive) | 105% (inactive) | 83.1% (inactive)
COc1ccc(C2c3sc4ccc(C)cc4c3Oc3nc[nH]c(=O)c32)cc1 (stereo not given) | – | 42.7% (inactive) | 83.6% (inactive) | 85.7% (inactive) | 88.8% (inactive) | 91.7% (inactive) | 85.3% (inactive) | 65.4% (inactive) | 77.9% (inactive) | -0.755% (active) | 67.1% (inactive) | 69.6% (inactive) | 90.2% (inactive) | 61.1% (inactive) | 75.3% (inactive) | 83.4% (inactive) | 94% (inactive) | –
O=C(CC(=O)Nc1ccc(Oc2ncnc3scc(Nc4n[nH]c(=S)s4)c23)cc1)Nc1ccc(Br)cc1 | – | – | 101% (inactive) | 129% (inactive) | 98% (inactive) | 75.9% (inactive) | 106% (inactive) | 103% (inactive) | 108% (inactive) | 103% (inactive) | 101% (inactive) | 86.8% (inactive) | 107% (inactive) | – | – | – | – | 99.9% (inactive)
O=C(CSc1nc2ccccc2c(=O)n1-c1ccc(Cl)cc1)Nc1ccc(-c2nc3ccccc3[nH]2)cc1 | – | 15.9% (inactive) | -14.8% (active) | -35.1% (active) | 47.7% (inactive) | – | -75.6% (active) | -3.44% (active) | 35.6% (inactive) | -16% (active) | 7.92% (active) | -68.3% (active) | -84.3% (active) | 17% (inactive) | 18.3% (inactive) | -68.5% (active) | – | –
